High-throughput results (PubChem BioAssay)
In the library only some 11% were active in any assay of this set; here they are far more common.
Pf growth 96h: Primary qHTS for delayed death inhibitors of the malarial parasite plastid, 96 hour incubation. P. falciparum luciferase reporter growth, 96 h. Potency, µM (top dose mostly 28.7 µM), for the others: at the highest dose activity change, negative = inhibition, hits mostly inhibitors. 6.9% of 320,000 active. AID 504834, 2011
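Two parasite generations (96 h, 37 C, 5% CO2) of compound exposure in infected erythrocytes (0.05% parasitemia, 2% hematocrit). Luciferase-reporter P. falciparum; decreased luminescence indicates inhibited growth, aimed at apicoplast-acting delayed death.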
AmpC detergent: qHTS Inhibitors of AmpC Beta-Lactamase (assay with detergent); AmpC hydrolysis of nitrocefin, absorbance 480 nm, 0.01% Triton; P00811; 0.041% of 370,000 active; Potency, µM (titrated, usually from 114 µM), without a hit: at the top dose activity change, negative = inhibition, hits mostly inhibitors;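 further: 0% = no-compound wells and -100% = no-enzyme wells; nearly all actives have a fitted effect of over 25% in size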
Target sequence (P00811 whole entry, looked up): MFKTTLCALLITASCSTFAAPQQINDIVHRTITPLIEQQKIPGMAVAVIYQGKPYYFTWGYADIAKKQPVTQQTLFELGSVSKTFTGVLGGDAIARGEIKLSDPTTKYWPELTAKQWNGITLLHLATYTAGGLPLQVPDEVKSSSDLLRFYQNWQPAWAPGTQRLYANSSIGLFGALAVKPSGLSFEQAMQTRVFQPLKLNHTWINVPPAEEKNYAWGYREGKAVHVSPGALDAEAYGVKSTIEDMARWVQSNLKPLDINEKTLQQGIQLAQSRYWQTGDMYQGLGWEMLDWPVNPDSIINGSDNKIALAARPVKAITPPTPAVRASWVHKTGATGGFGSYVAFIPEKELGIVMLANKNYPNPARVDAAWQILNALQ
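20 mM phosphate pH 7.0 + 0.01% (detergent screen) or 0.0001% Triton X-100; 5.3 nM AmpC reagent; cpd preinc 15 min RT; nitrocefin (800 uM stock) to start; A480 q20 s × 4 min; Activity was normalised to no-enzyme and no-compound control wells.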
Pf growth 48h: Primary qHTS for delayed death inhibitors of the malarial parasite plastid, 48 hour incubation | P. falciparum luciferase growth in erythrocytes, 48 h | Potency, µM (doses to about 28.7 µM), for inactives: top-dose activity change, negative = inhibition, hits mostly inhibitors | 5.9% of 310,000 active | AID 504832, 2011
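Firefly luciferase activity from engineered P. falciparum reports growth; inhibitors lower the luminescent signal. Cultures contained 2% hematocrit erythrocytes at 0.1% final parasitemia.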
HCV inh: qHTS Assay for Inhibitors of Hepatitis C Virus (HCV); Huh7.5.1 HCVcc-Cre infection, luciferase reporter, 44 h; AID 651820, 2012; Potency, µM (doses to about 41.8 µM), for the others: at the highest dose activity change, negative = inhibition, hits mostly inhibitors; 3.4% of 340,000 active
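Whole-lifecycle infectious HCVcc-Cre system; cells 1,000/well, compound then virus (~0.5 moi) added 4 h after plating, 44 h culture. Luciferase read 15 sec following 15 min substrate incubation, room temp.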
AmpC no deterg: qHTS Inhibitors of AmpC Beta-Lactamase (assay without detergent); P00811; AmpC nitrocefin hydrolysis, absorbance 480 nm, 0.0001% Triton; Potency, µM (doses to about 57.1 µM), inactives show top-dose activity change, negative = inhibition, most hits filed as inhibitors; 0.52% of 330,000 active;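 further: plate controls were no compound for no effect and no enzyme for full effect; nearly all actives have a fitted effect of over 20% in size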
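20 mM phosphate pH 7.0 + 0.01% (detergent screen) or 0.0001% Triton X-100; 5.3 nM AmpC reagent; cpd preinc 15 min RT; nitrocefin (800 uM stock) to start; A480 q20 s × 4 min; Activity was normalised to no-enzyme and no-compound control wells.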
AMA1-RON2 inh: qHTS for Inhibitors of AMA1-RON; Towards Development of Antimalarial Drug Lead: Primary Screen; Plasmodium falciparum AMA1 (3D7) - RON2 peptide interaction; AlphaScreen AMA1-biotinylated RON2 peptide binding; AID 720542, 2013; Potency, µM (series often up to 58.2 µM), inactives show at the top dose activity change, negative = inhibition, most hits filed as inhibitors; 0.2% of 360,000 active;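 further: 0% = vehicle wells and -100% = peptide control; nearly all actives have a fitted effect of over 45% in size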
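AMA1 (3D7) with his tag at 25 nM final met compounds first, then biotinylated RON2 peptide at 25 nM; detection used donor plus acceptor beads, 10 µg/mL apiece, read by AlphaScreen after 30 min at room temperature.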
* marks the source's active call; other numbers are inactive results; ? = inconclusive; · = no result shown; [ ] = another dose, or the depositor's remark. The call rests on the fitted dose curve; in most records, active means well fitted curve in the direction sought with a large enough effect; inconclusive means small, poorly fitted or top-dose-only effect, or another doubt; inactive means no such curve, though single readings can be large; an effect the other way counts as inactive or inconclusive. Unless noted, on the % scale 0 is the no-effect control and ±100 the full control effect; potency means the concentration at half of the fitted maximal effect.

SMILES	Pf growth 96h	AmpC detergent	Pf growth 48h	HCV inh	AmpC no deterg	AMA1-RON2 inh
O=C(CCS(=O)(=O)c1ccc(Br)s1)NC1CCCC1	-52%	-4%	·	-3%	-4%	3%
CC1(C)Cc2c(C#N)c(SCCOc3ccccc3)nc(N3CCOCC3)c2CO1	8.3µM*	?	12µM*	?	-15%	9%
O=C(CN1C(=O)NC2(CCc3ccccc32)C1=O)c1c[nH]c2ccccc12 (stereo unspecified)	?	-12%	8.3µM*	10%	-16%	-15%
CC(NC(=O)C1CCN(S(=O)(=O)c2ccc(F)cc2)CC1)c1ccccc1 (stereo unspecified)	·	-1%	·	·	·	·
CCOC(=O)c1sc(NC(=O)/C=C/c2cnn(CC)c2C)c(C(=O)OCC)c1C	8.3µM*	-10%	?	?	-21%	29%
CC(=O)NCC1COc2ccccc2O1 (stereo unspecified)	0%	-1%	8%	16%	-4%	-2%
CCc1cccc2c(C(=O)CN3C(=O)NC4(CCCCCC4)C3=O)c[nH]c12	?	2%	?	2.5µM*	-19%	10%[11.6 µM]
CC1(C)C=Cc2c(c3c(c4c(=O)c(-c5ccc(O)cc5)coc24)OC(C)(C)CC3)O1	9.3µM*	?	?	-60%	-38%	0%
CN(C(=O)c1sc2nc(N3CCOCC3)c3c(c2c1N)CCCC3)c1ccccc1	5%	2%	?	11µM*	9%	7%
COc1ccc(C)cc1NC(=O)CN1CCN(c2ccccc2F)CC1	0%	6%	13µM*	?	21%	1%
COc1ccc(CCNC(=S)N2CCN(S(=O)(=O)c3ccccc3F)CC2)cc1	?	-10%	13µM*	-16%	-47%	-5%
CCN1CCN(C(=O)Cn2ncc3c4ccccc4n(Cc4c(C)cc(C)cc4C)c3c2=O)CC1	·	-5%	·	·	·	·
CCCCN1CCCC1C(=O)Nc1c(C)cc(C)cc1C (stereo unspecified)	2.6µM*	·	-25%	·	·	·
Cc1ccc(CCNC(=O)c2c[nH]c3ccc(S(=O)(=O)Nc4cccc(C(F)(F)F)c4)cc3c2=O)cc1	·	8%	·	·	·	·
COc1cccc(CNC(=O)CCn2cnc3ccccc3c2=O)c1	·	0%	·	·	·	·
CC(=O)N(C1=C(N)C(=O)c2ccccc2C1=O)c1ccccc1	9.3µM*	0%	?	-24%	-7%	-17%
Cc1ccc(-c2nnc(SCC(=O)CC(=O)Nc3ccccc3)n2C)cc1	?	?	?	-4%	-26%	1%
CN(C(=O)CSc1cn(CC(=O)N2CCCCC2)c2ccccc12)c1ccccc1	·	-2%	·	·	·	·
Cc1ccc(C)c(NC(=O)CSc2ncc3c(n2)-c2ccccc2N(Cc2ccccc2C)S3(=O)=O)c1	·	5%	·	·	·	·
COc1ccc(NC(=O)COCc2cc(-c3ccc4c(c3)OCO4)on2)cc1	·	8%	·	·	·	·
Cc1cc(-c2ccc(S(=O)(=O)Nc3cccc(Cl)c3C)cc2)on1	·	3%	·	·	·	·
CCN(CC)S(=O)(=O)c1ccc(C(=O)NCCSc2c(-c3ccc(OC)cc3)[nH]c3ccccc23)cc1	·	-9%	·	·	·	·
CCOc1ccccc1NC(=O)NCc1ccc2c(c1)CCN2C(=O)c1ccccc1	·	1%	·	·	·	·
Cc1cc(N)ccc1N1CCCC1	0.41µM*	-3%	0.47µM*	-9%	16%	16µM*
CC(Oc1ccc(F)cc1)C(=O)Nc1cc(S(=O)(=O)N2CCCCC2)ccc1N1CCOCC1 (stereo unspecified)	9.3µM*	-13%	8.3µM*	?	-6%	-10%
SMILES	Pf growth 96h	AmpC detergent	Pf growth 48h	HCV inh	AmpC no deterg	AMA1-RON2 inh
COc1cccc(CNC(=O)CCCCCn2c(=O)[nH]c3cc(OC)c(OC)cc3c2=O)c1	·	-5%	·	·	·	·
CCOC(=O)c1c(NC(C)=O)sc2c1CCC(C=O)=C2Sc1ccccc1	?	-7%	·	2.8µM*	-17%	-23%
Cc1c2cnn(-c3ccccc3)c(=O)c2c(C)n1CCCC(=O)N1CCN(c2ncccn2)CC1	?	-13%	?	?	88%	-3%
CCCCCCSc1ccc(-c2nc3cnccn3c2NC2CCCCC2)cc1	·	·	·	·	·	4%
CCOC(=O)c1c(N)sc(-c2ccccc2)c1C	12%	-11%	53%	4%	-22%	-17%
CCN(CCCNC(=O)Cn1ncc2c(=O)oc3ccccc3c21)c1cccc(C)c1	-4%	-7%	·	13µM*	-1%	-6%
COCCN(CC(=O)NCC1CCCO1)C(=O)CCC(=O)Nc1cc(C)on1 (stereo unspecified)	1.7µM*	-17%	19%	4%	-16%	-13%
CCOc1ccc(CCNC(=O)c2ccc(-c3nc(CSc4ccccc4)c(C)o3)cc2)cc1	·	15%	·	·	·	·
COc1cccc(/C=N/NC(=O)c2ccc3nc[nH]c3c2)c1O	-28%	3%	?	12%	-16%	72%
C=CCc1cccc(CNc2c(C)n(C)n(-c3ccccc3)c2=O)c1O	66%	-3%	10µM*	32µM*	-10%	4%
COc1cc2[nH]c(=O)n(CCC(=O)N3CCc4ccccc4C3)c(=O)c2cc1OC	16%	-5%	·	6%	-1%	3%
CCN1C(=NCc2cc(OC)c(OC)c(OC)c2)N[C@@H](c2cccc(C(F)(F)F)c2)C(C(=O)OC)=C1C	2.6µM*	?	?	?	106%	-7%
O=C(/C=C/c1ccccc1)Nc1nc(-c2ccncc2)cs1	?	-11%	?	7.9µM*	-43%	4%
O=C(Cc1ccc(Cl)cc1)Oc1cccc2cccnc12	2.6µM*	-14%	0%	?	9%	-7%
O=C(Nc1ccccc1-c1ccccc1)c1ccccc1	?	?	2%	4%	-6%	-1%
COc1ccc(S(=O)(=O)N2CCC(Cc3ccccc3)CC2)cc1NC(C)=O	4.7µM*	3%	34%	?	-16%	-4%
COc1cc(CN(C)c2ccc(S(=O)(=O)N3CCCC3)cn2)ccc1OC(F)F	?	-12%	15µM*	?	-7%	0%
CC(=O)c1c(C)[nH]c(C(=O)OCC(=O)NCCCc2ccccc2)c1C	9.3µM*	1%	?	?	-25%	-2%
COc1ccc(C)cc1NC(=O)CN1CCN(S(=O)(=O)c2ccc3ccccc3c2)CC1	12µM*	3%	?	?	-7%	-14%
CCc1nc(NCCCN2CCOCC2)c2oc3ccccc3c2n1	5.9µM*	0%	?	-10%	-12%	9%
